# Several values for one entry are separate records, joined by “and”; a condition that tells them apart may be missing. Identical values can stand only once. Unmarked numbers belong to inactive results. Records with an inconclusive call do not appear. Where a call stands in place of a potency, no number is given. Activity calls are given as the source filed them. Unless noted, calls come from the whole dose curve.
# What was measured:
# [1] = qHTS assay to identify small molecule antagonists of the sonic hedgehog signaling (Shh) pathway (AID 1259369); note: nearly all actives have a fitted effect of over 45% in size; note: potency is the fitted concentration of half-maximal effect
# Procedure, shortened: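 Cells are plated and held 4hr at 37 C, compounds (DMSO) are pinned in, conditioned medium is added to stimulate the pathway, and after 24hr luciferase reagent is added for 30min before luminescence is read.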
# [2] = qHTS assay to identify small molecule agonists of the androgen receptor (AR) signaling pathway in the presence of an antagonist - cell viability counter screen (AID 1259379; active = well fitted curve in the direction sought with a large enough effect in the repeat runs; an effect the other way counts as inactive or inconclusive; note: nearly all actives have a fitted effect of over 25% in size; note: potency is the fitted concentration of half-maximal effect;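 for activity change, negative = cytotoxicity: MDA-kb2 human breast cancer cells carrying an MMTV luciferase reporter; series mostly up to about 92 µM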)
# Procedure, shortened: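 Cytotoxicity is assessed by CellTiter-Fluor in MDA-kb2 cells carrying an MMTV-driven luciferase reporter. Cells receive 3.0uM nilutamide plus compounds at 15 concentrations and incubate 16 hr at 37C without CO2 before fluorescence reading.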
# [3] = qHTS assay to identify small molecule agonists of the estrogen receptor beta (ER-beta) signaling pathway - cell viability counter screen (AID 1259380; active = well fitted curve in the direction sought with a large enough effect in the repeat runs; an effect the other way counts as inactive or inconclusive; note: nearly all actives have a fitted effect of over 30% in size)
# Procedure, shortened: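 Cytotoxicity is measured in parallel with the reporter screen: after 16 hr compound exposure at 37C and a 2 hr LiveBLAzer step, CellTiter-Glo is added to the same ER-beta-UAS-bla HEK293T wells and luminescence read after 30 min.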
# [4] = biological target: Estrogen receptor (Homo sapiens) (UniProt P03372); assay: qHTS assay to identify small molecule agonists of the estrogen receptor alpha (ER-alpha) signaling pathway in the presence of an antagonist (AID 1259383); note: nearly all actives have a fitted effect of over 15% in size; note: potency is the fitted concentration of half-maximal effect; for activation: top concentration of the series differs between compounds
# Procedure, shortened: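 Agonist-mode confirmation in the presence of the ER antagonist ICI-182,780 at 10.0nM final. Breast-derived VM7Luc4E2 reporter cells were exposed to compounds for 22hr, and ERE-driven luciferase was quantified by luminescence.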
# [5] = qHTS assay to identify small molecule agonists or antagonists of the thyroid stimulating hormone receptor (TSHR) signaling pathway - wild type cell line counter screen (AID 1259384)
# Procedure, shortened: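 Wild-type HEK293 cells were plated 18 h at 37 C/5% CO2, pin-dosed with compound plus Ro20-1724 medium, held 30 min at room temperature, then given cAMP-d2 and anti-cAMP-cryptate; fluorescence was read after 1 h. Fifteen concentrations, triplicate.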
# [6] = biological target: Thyrotropin receptor (Homo sapiens) (UniProt P16473); assay: qHTS assay to identify small molecule antagonists of the thyroid stimulating hormone receptor (TSHR) signaling pathway (AID 1259385); note: nearly all actives have a fitted effect of over 20% in size
# Procedure, shortened: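 TSHR-HEK293 cells were plated and held 18 h at 37C/5% CO2, then given compound plus Ro20-1724 and stimulated with TSH at 1.5 ng/mL final. After 30 min at room temperature, cAMP was detected with cAMP-d2/anti-cAMP-cryptate (1 h) by fluorescence.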
# [7] = biological target: Androgen receptor (Homo sapiens) (UniProt P10275); assay: qHTS assay to identify small molecule agonists of the androgen receptor (AR) signaling pathway in the presence of an antagonist (AID 1259381); note: nearly all actives have a fitted effect of over 15% in size
# Procedure, shortened: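 Agonist-mode confirmation screen: human MDA-kb2 cells stably expressing luciferase under an MMTV promoter bearing AR and GR response elements, co-treated with 3.0uM nilutamide (final). Luminescence measured after 16hr compound incubation.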
# [8] = qHTS assay to identify small molecule antagonists of the estrogen receptor beta (ER-beta) signaling pathway - cell viability counter screen (AID 1259382; active = well fitted curve in the direction sought with a large enough effect in the repeat runs; an effect the other way counts as inactive or inconclusive;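 note: HEK293T cells carrying ER-beta-UAS-bla reporter stimulated with estradiol; series mostly up to about 92 µM; nearly all actives have a fitted effect of over 55% in size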)
# Procedure, shortened: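 Cytotoxicity counter screen multiplexed with the beta-lactamase antagonist assay: GripTite HEK293T ER-beta-bla cells were treated 16 hr with test chemicals in the presence of 1nM 17-beta-estradiol, and viability was measured by CellTiter-Glo.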
# Sequence of Thyrotropin receptor (Homo sapiens) (P16473 whole entry, looked up): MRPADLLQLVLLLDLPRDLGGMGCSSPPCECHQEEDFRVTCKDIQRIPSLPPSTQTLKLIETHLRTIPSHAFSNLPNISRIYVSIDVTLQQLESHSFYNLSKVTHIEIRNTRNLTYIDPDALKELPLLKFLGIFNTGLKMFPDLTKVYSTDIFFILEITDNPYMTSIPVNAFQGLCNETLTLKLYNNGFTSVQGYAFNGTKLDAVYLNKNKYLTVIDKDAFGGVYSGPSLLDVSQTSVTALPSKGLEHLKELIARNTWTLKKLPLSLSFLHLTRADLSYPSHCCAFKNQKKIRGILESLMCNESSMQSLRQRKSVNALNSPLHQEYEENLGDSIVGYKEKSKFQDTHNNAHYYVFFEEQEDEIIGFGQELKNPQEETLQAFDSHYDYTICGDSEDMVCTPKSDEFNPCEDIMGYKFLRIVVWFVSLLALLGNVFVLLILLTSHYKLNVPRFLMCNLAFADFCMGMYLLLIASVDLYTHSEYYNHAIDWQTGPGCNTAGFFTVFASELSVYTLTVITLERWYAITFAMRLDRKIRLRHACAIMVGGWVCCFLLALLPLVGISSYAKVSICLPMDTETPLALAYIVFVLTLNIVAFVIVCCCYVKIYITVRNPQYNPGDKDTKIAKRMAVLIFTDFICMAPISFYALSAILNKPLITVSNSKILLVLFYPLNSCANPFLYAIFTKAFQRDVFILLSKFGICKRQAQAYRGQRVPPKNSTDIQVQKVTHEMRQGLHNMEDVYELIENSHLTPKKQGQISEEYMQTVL
# Sequence of Estrogen receptor (Homo sapiens) (P03372 whole entry, looked up): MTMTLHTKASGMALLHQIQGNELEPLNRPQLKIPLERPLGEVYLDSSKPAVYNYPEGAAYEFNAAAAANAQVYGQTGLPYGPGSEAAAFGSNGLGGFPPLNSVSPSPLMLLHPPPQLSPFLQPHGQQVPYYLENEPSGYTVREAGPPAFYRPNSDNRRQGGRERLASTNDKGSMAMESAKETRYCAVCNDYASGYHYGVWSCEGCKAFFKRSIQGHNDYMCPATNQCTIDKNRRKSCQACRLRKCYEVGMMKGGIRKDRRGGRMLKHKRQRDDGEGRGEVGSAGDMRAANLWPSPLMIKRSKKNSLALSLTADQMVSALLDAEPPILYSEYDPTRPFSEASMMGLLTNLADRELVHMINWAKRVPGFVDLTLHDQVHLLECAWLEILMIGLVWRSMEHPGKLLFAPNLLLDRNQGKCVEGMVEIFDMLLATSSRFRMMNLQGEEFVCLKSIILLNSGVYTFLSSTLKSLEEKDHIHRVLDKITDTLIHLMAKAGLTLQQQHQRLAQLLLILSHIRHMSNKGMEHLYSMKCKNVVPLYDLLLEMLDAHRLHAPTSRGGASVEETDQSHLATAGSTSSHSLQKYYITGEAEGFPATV
# Sequence of Androgen receptor (Homo sapiens) (P10275 whole entry, looked up): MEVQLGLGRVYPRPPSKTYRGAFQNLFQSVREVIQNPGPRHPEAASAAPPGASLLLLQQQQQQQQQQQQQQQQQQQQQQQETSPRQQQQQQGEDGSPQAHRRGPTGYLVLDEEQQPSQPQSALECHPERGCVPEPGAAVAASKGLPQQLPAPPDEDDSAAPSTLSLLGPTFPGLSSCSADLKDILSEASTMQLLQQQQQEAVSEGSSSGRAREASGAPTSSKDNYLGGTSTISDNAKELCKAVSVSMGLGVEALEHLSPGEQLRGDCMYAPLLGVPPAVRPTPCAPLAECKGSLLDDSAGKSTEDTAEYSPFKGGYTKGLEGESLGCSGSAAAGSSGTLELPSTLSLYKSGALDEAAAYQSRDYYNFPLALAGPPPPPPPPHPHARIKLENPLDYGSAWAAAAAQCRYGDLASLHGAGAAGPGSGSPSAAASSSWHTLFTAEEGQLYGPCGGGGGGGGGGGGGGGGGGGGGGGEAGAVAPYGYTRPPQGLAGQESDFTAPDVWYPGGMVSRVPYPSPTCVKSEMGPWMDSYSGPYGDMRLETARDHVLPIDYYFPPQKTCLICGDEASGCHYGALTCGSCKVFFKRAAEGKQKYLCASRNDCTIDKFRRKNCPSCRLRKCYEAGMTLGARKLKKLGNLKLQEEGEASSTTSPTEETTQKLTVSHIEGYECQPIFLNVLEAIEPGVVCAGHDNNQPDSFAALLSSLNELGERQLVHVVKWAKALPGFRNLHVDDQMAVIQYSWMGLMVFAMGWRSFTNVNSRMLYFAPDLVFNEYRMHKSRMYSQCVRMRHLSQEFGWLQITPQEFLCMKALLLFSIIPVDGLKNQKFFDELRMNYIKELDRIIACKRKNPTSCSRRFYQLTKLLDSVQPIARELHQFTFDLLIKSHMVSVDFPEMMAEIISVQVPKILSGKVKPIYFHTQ
compound,measurement,setting,value
C[N+]1(C)CCC(OC(=O)C(O)(c2ccccc2)C2CCCC2)C1 (configuration not stated),Potency,[1],inactive
same,Potency,[2],inactive
same,Potency,[3],inactive
same,Potency,[4],inactive
same,Potency,[5],inactive
same,Potency,[6],inactive
CN(C)CCOC(c1ccccc1)c1ccc(Br)cc1 (configuration not stated),Potency,[1],2.11 µM (active)
same,Potency,[2],inactive
same,Potency,[7],inactive
same,Potency,[4],inactive
same,Potency,[5],inactive
same,Potency,[6],inactive
C/C(=C(\CCOP(=O)(O)O)SC(=O)c1ccccc1)N(C=O)Cc1cnc(C)nc1N,"activity change, negative = inhibition",[1],1.8% [at 8.39 µM]
same,"activity change, negative = cytotoxicity",[2],1.6% [at 8.39 µM]
same,activation,[7],-1.54% [at 8.39 µM]
same,"activity change, negative = cytotoxicity",[8],2.09% [at 8.39 µM]
same,activation,[4],0.094% [at 8.39 µM]
same,cAMP activity change,[5],"-0.23% [at 8.39 µM, hits give high values]"
same,"activity change, negative = inhibition",[6],-1.28% [at 8.39 µM]
CCN(CC)CCOC(=O)C(Cc1cccc2ccccc12)CC1CCCO1 (configuration not stated),Potency,[1],inactive
same,Potency,[2],inactive
same,Potency,[8],inactive
same,Potency,[5],inactive
O=C1CCC(=O)O1,Potency,[1],inactive
same,Potency,[2],inactive
same,Potency,[3],inactive
same,Potency,[4],inactive
COc1ccc(S(=O)(=O)N2C(=O)[C@@](c3ccccc3OC)(N3C[C@H](O)C[C@H]3C(=O)N(C)C)c3cc(Cl)ccc32)c(OC)c1,Potency,[1],15.4 µM (active)
same,Potency,[2],54.5 µM (active)
same,Potency,[7],inactive
same,Potency,[8],inactive
same,Potency,[4],inactive
same,Potency,[5],inactive
same,Potency,[6],inactive
CCC(C)O (configuration not stated),Potency,[1],inactive
same,Potency,[2],inactive
same,Potency,[8],inactive
same,Potency,[5],inactive
same,Potency,[6],inactive
Cn1c(=O)cc(Oc2ccc(F)cc2F)c2cnc(NCC(C)(C)O)nc21,Potency,[1],27.3 µM (active)
same,Potency,[2],inactive
same,Potency,[3],inactive
same,Potency,[4],inactive
C=CC(=O)OCCOCCOCCOCCOC(=O)C=C,Potency,[1],3.08 µM (active) and 6.06 µM (active)
same,Potency,[2],61.4 µM (active) and 54 µM (active)
same,Potency,[8],inactive
same,Potency,[4],inactive
same,Potency,[5],inactive
same,Potency,[6],inactive
Cc1nn(C)c(Oc2ccccc2)c1/C=N/OCc1ccc(C(=O)OC(C)(C)C)cc1,Potency,[1],0.0273 µM (active)
same,Potency,[2],0.0306 µM (active)
same,Potency,[7],inactive
same,Potency,[4],inactive
same,Potency,[5],inactive
CCCCCCCC#N,Potency,[1],30.6 µM (active)
same,Potency,[2],inactive
same,Potency,[3],inactive
same,Potency,[5],inactive
same,Potency,[6],inactive
Nc1c(CC(=O)O)cccc1C(=O)c1ccc(Br)cc1,Potency,[1],inactive
same,Potency,[2],inactive
same,Potency,[3],inactive
same,Potency,[4],inactive
same,Potency,[5],inactive
same,Potency,[6],inactive
CCCC(=O)Nc1ccc(O)c(C(C)=O)c1,Potency,[1],inactive
same,Potency,[2],inactive
same,Potency,[3],inactive
same,Potency,[4],inactive
same,Potency,[5],inactive
same,Potency,[6],inactive
OC(C#CCN1CCCC1)(c1ccccc1)c1ccccc1,Potency,[1],3.76 µM (active)
same,Potency,[2],inactive
same,Potency,[8],inactive
same,Potency,[5],inactive
same,Potency,[6],inactive
C[C@H]1C[C@H]2[C@@H]3CCC4=CC(=O)C=C[C@]4(C)[C@@]3(Cl)[C@@H](O)C[C@]2(C)[C@@]1(O)C(=O)CO,Potency,[1],inactive
same,Potency,[2],inactive
same,Potency,[8],inactive
same,Potency,[4],inactive
same,Potency,[5],inactive
CCCCC/C=C\C/C=C\CCCCCCCC(=O)NC(C)c1ccccc1 (configuration not stated),Potency,[1],13.3 µM (active)
same,Potency,[2],inactive
same,Potency,[8],inactive
same,Potency,[4],inactive
same,Potency,[5],inactive
CN(C)c1ccc(/C=C/c2ccc([N+](=O)[O-])cc2)cc1,"activity change, negative = inhibition",[1],48% [at 8.39 µM]
same,"activity change, negative = cytotoxicity",[2],4.91% [at 8.39 µM]
same,"activity change, negative = cytotoxicity",[8],-2.95% [at 8.39 µM]
same,cAMP activity change,[5],"6.39% [at 8.39 µM, hits give high values]"
same,"activity change, negative = inhibition",[6],-4.14% [at 8.39 µM]
CCCCCCc1ccc(-c2ccc(C#N)cc2)cc1,Potency,[1],inactive
same,Potency,[2],inactive
same,Potency,[8],inactive
same,Potency,[5],inactive
same,Potency,[6],inactive
CNC(=O)CN(CCN(CCN(CC(=O)[O-])CC(=O)NC)CC(=O)[O-])CC(=O)[O-].O.[Gd+3],Potency,[1],inactive
same,Potency,[2],inactive
same,Potency,[8],inactive
same,Potency,[4],inactive
C/C=C(/C(=C/C)c1ccc(OC(C)=O)cc1)c1ccc(OC(C)=O)cc1,Potency,[1],29.8 µM (active)
same,Potency,[2],inactive
same,Potency,[3],inactive
same,Potency,[4],13.3 nM (active)
same,Potency,[5],inactive
same,Potency,[6],inactive
CC(=O)[O][Al][O]C(C)=O,Potency,[1],inactive
same,Potency,[2],inactive
same,Potency,[8],inactive
same,Potency,[5],inactive
CC/C=C\CCOC(=O)CC,Potency,[1],inactive
same,Potency,[2],inactive
same,Potency,[3],inactive
same,Potency,[8],inactive
same,Potency,[5],inactive
same,Potency,[6],inactive
COC(C)OC,Potency,[1],inactive
same,Potency,[2],inactive
same,Potency,[3],inactive
same,Potency,[4],inactive
same,Potency,[5],inactive
same,Potency,[6],inactive
CC1CCC(=O)C1=O (configuration not stated),Potency,[1],inactive
same,Potency,[2],inactive
same,Potency,[3],inactive
same,Potency,[4],inactive
same,Potency,[5],inactive
same,Potency,[6],inactive
O=C(OCCc1ccccc1)c1ccccc1,Potency,[1],inactive
same,Potency,[2],inactive
same,Potency,[3],inactive
same,Potency,[5],inactive
same,Potency,[6],inactive
CCCCc1ncc(/C=C(\Cc2cccs2)C(=O)O)n1Cc1ccc(C(=O)O)cc1,Potency,[1],inactive
same,Potency,[2],inactive
same,Potency,[3],inactive
same,Potency,[8],inactive
same,Potency,[5],inactive
same,Potency,[6],inactive
CCOC(=O)C(F)(F)F,Potency,[1],inactive
same,Potency,[2],inactive
same,Potency,[3],inactive
same,Potency,[8],inactive
same,Potency,[5],inactive
same,Potency,[6],inactive
Cc1cccc(Nc2ccccc2)c1,Potency,[1],inactive
same,Potency,[2],inactive
same,Potency,[7],inactive
same,Potency,[8],inactive
same,Potency,[5],inactive
same,Potency,[6],inactive
O=C(OCCCCCCOC(=O)c1ccccc1)c1ccccc1,Potency,[1],27.3 µM (active)
same,Potency,[2],inactive
same,Potency,[3],inactive
same,Potency,[4],inactive
same,Potency,[5],inactive
same,Potency,[6],inactive

# Source: PubChem BioAssay (Tox21)
